In the library only some 2.6% were active in any assay of this set; here they are far more common.
TROY NFkB inh – inhibitors of TROY-driven NF-kB signaling, primary screen, Q293 LMP1-TROYcd cells, NF-kB luciferase, uHTS; Q293 LMP1-TROYcd NF-kB luciferase reporter, 4 h; inhibition, % at 10 µM; hit rate 0.98% among 360,000;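 active = compounds whose plate-normalised and pattern-corrected inhibition of the luciferase reporter signal at the single screening dose is 50% or more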
LMP1 NFkB inh – EBV LMP1-driven NF-kappaB luciferase reporter inhibitors, primary screen, cell-based, luminescence, single point | LMP1-induced NF-kappaB luciferase reporter cells | inhibition, % at 12.5 µM | hit rate 0.69% among 350,000 | AID 504558, 2011; in the data active = inhibition above about 41%; inconclusive = no clear call, values can overlap the other calls;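 note: 0% = neutral control wells and 100% = reference inhibitor control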
LGR2 antag – inhibitors of bursicon-induced LGR2 CRE-luciferase signal, primary screen, cell-based, HEK293, CRE-luciferase reporter, bursicon stimulation | bursicon-stimulated, 4 h | inhibition, % at 9.99 µM | hit rate 0.35% among 380,000 | AID 720647, 2013;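 active = drop in luminescence signal, shown as inhibition above about 50% in the replicate tests, limit read from the data, passing the limit was not always enough; inconclusive = probably only some replicates passing the limit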;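 note: agonist challenge used bursicon conditioned medium at about half maximal strength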
HSP90 refold inh – HSP90 inhibitors, primary screen, cell lysate, luminescence; Heat shock protein HSP 90 (rabbit reticulocyte lysate; luciferase refolding); Rabbit reticulocyte lysate, luciferase refolding luminescence, 3 h; inhibition, % at 5.6 µM; hit rate 0.91% among 290,000;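 active = inhibition above the screen-wide mean plus 3 SD, computed separately per campaign, cut at about 16% in these data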;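 note: 0% = DMSO wells and 100% = 60 µM geldanamycin wells; inhibitors lower the luminescence because luciferase stays unfolded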
aDG glyco act – activators of alpha-DG glycosylation, primary screen, uHTS, Pro5-aDG cells, AlphaScreen | activation, % at 10 µM | hit rate 0.22% among 360,000 | alpha-DG glycosylation AlphaScreen (IIH6); 0% Pro5, 100% B10-LARGE cell signal;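 active = activation of at least 8% versus controls, or a plate z-score of at least 8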;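 note: Pro5 are CHO cells carrying HIG-tagged alpha-DG that lacks glycosylation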
TWEAK Fn14 block – inhibitors of TWEAK-Fn14 signaling, primary screen, luciferase reporter cells, uHTS | TWEAK-stimulated Fn14 reporter cells, luciferase luminescence, 8 h | inhibition, % at 10 µM | hit rate 2% among 360,000; in the data active = inhibition above about 50%
Numbers without * were called inactive.

Screening CC(=C/c1ccccc1)/C=N/NC(=O)c1ccccn1 returned TROY NFkB inh -12, LMP1 NFkB inh 32, LGR2 antag inconclusive, HSP90 refold inh 17*, aDG glyco act 0 and TWEAK Fn14 block 44.
Screening CN(C)C(=O)c1cccc(-c2ccc([C@@H]3[C@H](CO)N4C(=O)CN(C(=O)C5CC5)C[C@@H]34)cc2)c1 returned LGR2 antag -10.
`COCC(=O)N1CC2(CCN(C(C)=O)CC2)c2c([nH]c3cc(OC)ccc23)[C@@H]1CO` gave LGR2 antag -23.
Cn1cnc(S(=O)(=O)N2CC[C@@H]3[C@H]2c2cc(C#Cc4ccccc4)ccc2N[C@@H]3CO)c1 was read as LGR2 antag 13.
Cc1cccc(Cn2nc(-n3cccc3)c3c(C)cc(C)nc32)c1 was read as TROY NFkB inh -38, LMP1 NFkB inh 47*, LGR2 antag 0, HSP90 refold inh 2, aDG glyco act 0 and TWEAK Fn14 block -12.
For COc1cccc(NC(=O)CCc2nc(-c3ccccc3F)no2)c1 the results were TROY NFkB inh -5, LMP1 NFkB inh -5, LGR2 antag -8, HSP90 refold inh -4, aDG glyco act 1 and TWEAK Fn14 block 17.
`CC(=NNc1nc2ccccc2s1)c1ncccn1` gave TROY NFkB inh -8, LMP1 NFkB inh 63*, LGR2 antag -44, aDG glyco act -1 and TWEAK Fn14 block 31.
For Cc1cccc(-n2ncc3c(N4CC(C)CC(C)C4)ncnc32)c1 (configuration not stated) the results were TROY NFkB inh 33, LMP1 NFkB inh -63, LGR2 antag -87, HSP90 refold inh 2, aDG glyco act 0 and TWEAK Fn14 block 11.
`COc1cccc(-c2ccccc2[C@H]2[C@@H](CO)N(C(=O)Cc3ccccc3)[C@H]2C#N)c1` gave LGR2 antag 12.
Cc1cccc(S(=O)(=O)N2C[C@H](O)COC[C@@H]3O[C@@H](CC(=O)Nc4ccc(-c5ccccc5)cc4)CC[C@H]32)c1 was read as LGR2 antag 17.
`Cc1ccc(NC(=O)CC(=O)c2ccc([N+](=O)[O-])cc2)cc1S(=O)(=O)Nc1cccc(Cl)c1` gave TROY NFkB inh 8, LMP1 NFkB inh 0, LGR2 antag -2, HSP90 refold inh -1, aDG glyco act 0 and TWEAK Fn14 block 38.
`Fc1ccc(-c2csc3ncnc(N4CCc5ccccc5C4)c23)cc1` gave TROY NFkB inh 46, LMP1 NFkB inh 12, LGR2 antag 17, HSP90 refold inh 4, aDG glyco act -1 and TWEAK Fn14 block 26.
Screening CCC(C)(C)c1ccc(OCCCC[n+]2cccc(C)c2C)c(C(C)(C)CC)c1 returned TROY NFkB inh 39, LMP1 NFkB inh 7, HSP90 refold inh 8, aDG glyco act 0 and TWEAK Fn14 block 52*.
For CCCCN(C)C(=O)CCC(=O)NNc1nc2ccccc2c2nc(C)nn12 the results were TROY NFkB inh -6, LMP1 NFkB inh 4, LGR2 antag 0, HSP90 refold inh 0, aDG glyco act 0 and TWEAK Fn14 block 76*.
For O=C(N[C@@H]1CC[C@H](CC(=O)N2CCN(c3ccccc3)CC2)O[C@H]1CO)c1ccccc1 the results were LGR2 antag 14.
For O=C1/C(=C/c2ccncc2)CCC/C1=C\c1ccncc1 the results were TROY NFkB inh 82*, LMP1 NFkB inh 85*, LGR2 antag 95*, HSP90 refold inh 0, aDG glyco act 0 and TWEAK Fn14 block 103*.
For Oc1ccc(C=NNC(=S)Nc2ccccc2)nc1 the results were TROY NFkB inh -40, LMP1 NFkB inh 51*, LGR2 antag 7, aDG glyco act 0 and TWEAK Fn14 block 20.
`C=CC[C@H](CC(=O)N[C@H](CO)Cc1ccccc1)C(=O)N[C@H](COC(=O)[C@@H](CC=C)Cc1ccc(F)cc1)Cc1c[nH]c2ccccc12` gave TROY NFkB inh 10, LMP1 NFkB inh 5, aDG glyco act 0 and TWEAK Fn14 block 13.
CC1CCN(C(=O)COC(=O)c2cccs2)CC1 was read as TROY NFkB inh 3, LMP1 NFkB inh -12, LGR2 antag 12, aDG glyco act 0 and TWEAK Fn14 block 58*.
Screening CCCC(=O)N1CC2(CCN(Cc3cccnc3)CC2)c2c([nH]c3cc(OC)ccc23)[C@H]1CO returned LGR2 antag -1.
`COc1cccc(F)c1C(C[N+](=O)[O-])c1c(N)n(C)c(=O)n(C)c1=O` (configuration not stated) gave TROY NFkB inh 43, LMP1 NFkB inh -7, LGR2 antag 64*, HSP90 refold inh -6, aDG glyco act 0 and TWEAK Fn14 block 58*.
O=C(CNC(=S)N(Cc1ccccc1F)C1CCCCC1)NCCCN1CCOCC1 was read as TROY NFkB inh 11, LMP1 NFkB inh 4, LGR2 antag -7, HSP90 refold inh -3, aDG glyco act 0 and TWEAK Fn14 block 85*.
`CCCC(=O)Nc1ccc2c(c1)OC[C@@H](C)N(C)C[C@@H](C)[C@H](OC)CN(C)C2=O` gave LGR2 antag 1.
`CSc1ccccc1NC(=O)C(C)N(C)CC(=O)N1CCN(Cc2ccccc2)CC1` (configuration not stated) gave TROY NFkB inh -3, LMP1 NFkB inh 72*, LGR2 antag -8, aDG glyco act 1 and TWEAK Fn14 block -13.
For CC(NC(=O)Cn1cnc([N+](=O)[O-])n1)c1ccccc1 (configuration not stated) the results were TROY NFkB inh -2, LMP1 NFkB inh 1, HSP90 refold inh 16*, aDG glyco act 0 and TWEAK Fn14 block -2.
Cc1c(Br)c(C(F)(F)F)nn1CC(=O)N1CCCC1 was read as TROY NFkB inh 8, LMP1 NFkB inh -9, HSP90 refold inh -3, aDG glyco act 0 and TWEAK Fn14 block 7.
Screening Cc1ccc(C2=NNC(=Nc3ccc(F)cc3)SC2)cc1 returned TROY NFkB inh -12, LMP1 NFkB inh -24, LGR2 antag -99, HSP90 refold inh 2, aDG glyco act 0 and TWEAK Fn14 block 22.
For CNC[C@@H]1OCCCC[C@H](C)Oc2ccc(NC(=O)Nc3cccc4ccccc34)cc2C(=O)N([C@H](C)CO)C[C@@H]1C the results were LGR2 antag 20.
CCOC(=O)c1ccc(-c2ccc(/C=N/NC(=O)CN(c3ccccc3Cl)S(C)(=O)=O)o2)cc1 was read as TROY NFkB inh 20, LMP1 NFkB inh -44, LGR2 antag -54, HSP90 refold inh 1, aDG glyco act 2 and TWEAK Fn14 block 71*.
CSc1ccccc1C(=O)N1CCc2ccc(NC(=O)c3ccccn3)cc2C1 was read as TROY NFkB inh 74*, LMP1 NFkB inh -23, LGR2 antag 7, aDG glyco act 0 and TWEAK Fn14 block 60*.

Screening results deposited in PubChem BioAssay by several laboratories.
